# Experimental data taken from ChEMBL document CHEMBL2218924, “A broad activity screen in support of a chemogenomic map for kinase signalling research and drug discovery” (Biochem J, 2013).
# Legend:
# [1] = target: T1, Tyrosine-protein kinase ITK/TSK (Homo sapiens) (UniProt Q08881); conditions: at 10 µM
# T1 sequence (whole entry): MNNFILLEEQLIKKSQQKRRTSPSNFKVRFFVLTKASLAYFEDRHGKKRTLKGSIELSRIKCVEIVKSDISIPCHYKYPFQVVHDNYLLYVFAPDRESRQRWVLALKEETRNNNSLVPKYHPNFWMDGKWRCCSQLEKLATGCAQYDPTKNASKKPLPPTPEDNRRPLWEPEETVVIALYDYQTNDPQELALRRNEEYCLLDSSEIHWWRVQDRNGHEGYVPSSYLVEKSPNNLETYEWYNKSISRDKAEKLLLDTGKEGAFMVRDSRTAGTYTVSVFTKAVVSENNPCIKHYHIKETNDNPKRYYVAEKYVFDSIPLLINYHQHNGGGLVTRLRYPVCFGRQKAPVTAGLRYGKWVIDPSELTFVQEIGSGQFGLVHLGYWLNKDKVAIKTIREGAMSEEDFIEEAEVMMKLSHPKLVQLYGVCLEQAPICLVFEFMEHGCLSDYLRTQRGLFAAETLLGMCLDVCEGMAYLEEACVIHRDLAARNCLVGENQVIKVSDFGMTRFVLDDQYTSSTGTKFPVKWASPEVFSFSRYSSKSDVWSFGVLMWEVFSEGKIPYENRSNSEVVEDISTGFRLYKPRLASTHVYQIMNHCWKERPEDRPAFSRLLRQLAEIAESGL
# [2] = target: Tyrosine-protein kinase JAK2 (Homo sapiens) (UniProt O60674); conditions: at 1 µM
# [3] = target: Tyrosine-protein kinase JAK2 (Homo sapiens) (UniProt O60674); conditions: at 10 µM
# [4] = target: T2, Tyrosine-protein kinase JAK3 (Homo sapiens) (UniProt P52333); conditions: at 1 µM
# T2 sequence (whole entry): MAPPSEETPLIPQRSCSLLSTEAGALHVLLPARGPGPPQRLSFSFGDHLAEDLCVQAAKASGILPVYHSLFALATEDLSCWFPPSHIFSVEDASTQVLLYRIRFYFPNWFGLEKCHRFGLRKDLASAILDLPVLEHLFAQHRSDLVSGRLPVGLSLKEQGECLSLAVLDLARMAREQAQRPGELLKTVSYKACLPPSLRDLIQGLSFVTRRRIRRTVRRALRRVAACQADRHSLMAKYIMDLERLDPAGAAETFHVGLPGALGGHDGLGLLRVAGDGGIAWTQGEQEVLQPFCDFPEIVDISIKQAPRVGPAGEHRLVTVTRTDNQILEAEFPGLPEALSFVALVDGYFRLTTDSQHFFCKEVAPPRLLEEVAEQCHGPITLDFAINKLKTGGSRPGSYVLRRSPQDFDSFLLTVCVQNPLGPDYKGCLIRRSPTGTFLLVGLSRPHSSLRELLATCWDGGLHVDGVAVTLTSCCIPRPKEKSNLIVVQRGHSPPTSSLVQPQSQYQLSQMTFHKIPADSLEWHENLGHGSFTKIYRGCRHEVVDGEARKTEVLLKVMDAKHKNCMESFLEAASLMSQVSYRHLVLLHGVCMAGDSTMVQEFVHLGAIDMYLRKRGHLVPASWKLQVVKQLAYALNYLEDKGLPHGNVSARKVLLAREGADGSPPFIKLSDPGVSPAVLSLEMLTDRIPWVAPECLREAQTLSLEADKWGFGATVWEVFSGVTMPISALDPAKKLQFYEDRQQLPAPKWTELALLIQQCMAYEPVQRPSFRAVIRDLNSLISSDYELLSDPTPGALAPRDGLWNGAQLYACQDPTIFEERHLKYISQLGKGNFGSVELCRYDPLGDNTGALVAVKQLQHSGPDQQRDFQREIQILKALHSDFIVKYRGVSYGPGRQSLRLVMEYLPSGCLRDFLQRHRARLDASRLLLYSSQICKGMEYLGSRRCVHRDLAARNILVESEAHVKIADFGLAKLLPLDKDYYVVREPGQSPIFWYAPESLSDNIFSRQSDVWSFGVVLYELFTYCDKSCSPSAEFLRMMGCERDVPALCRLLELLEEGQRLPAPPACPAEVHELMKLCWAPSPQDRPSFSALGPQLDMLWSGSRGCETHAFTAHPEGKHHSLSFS
# [5] = target: T2, Tyrosine-protein kinase JAK3 (Homo sapiens); conditions: at 10 µM
# [6] = target: Mitogen-activated protein kinase 8 (Homo sapiens) (UniProt P45983); conditions: at 1 µM
# [7] = target: Mitogen-activated protein kinase 8 (Homo sapiens) (UniProt P45983); conditions: at 10 µM
# [8] = target: Mitogen-activated protein kinase 9 (Homo sapiens) (UniProt P45984); conditions: at 1 µM
# [9] = target: Mitogen-activated protein kinase 9 (Homo sapiens) (UniProt P45984); conditions: at 10 µM
# [10] = target: Mitogen-activated protein kinase 10 (Homo sapiens) (UniProt P53779); conditions: at 1 µM
# Mitogen-activated protein kinase 10 (Homo sapiens), sequence (P53779 whole entry): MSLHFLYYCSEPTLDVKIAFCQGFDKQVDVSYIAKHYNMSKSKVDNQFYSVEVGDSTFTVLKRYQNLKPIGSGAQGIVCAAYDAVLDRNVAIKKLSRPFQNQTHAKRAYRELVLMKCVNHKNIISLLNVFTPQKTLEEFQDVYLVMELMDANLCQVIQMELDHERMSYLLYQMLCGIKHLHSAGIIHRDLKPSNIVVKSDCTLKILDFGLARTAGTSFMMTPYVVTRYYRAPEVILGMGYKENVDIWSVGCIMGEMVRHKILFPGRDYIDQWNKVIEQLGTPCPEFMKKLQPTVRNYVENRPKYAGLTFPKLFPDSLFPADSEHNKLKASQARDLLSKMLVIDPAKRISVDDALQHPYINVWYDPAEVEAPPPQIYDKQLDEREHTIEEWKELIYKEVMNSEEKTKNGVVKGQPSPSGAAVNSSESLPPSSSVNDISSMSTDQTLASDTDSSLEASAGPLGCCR
# Mitogen-activated protein kinase 9 (Homo sapiens), sequence (P45984 whole entry, looked up): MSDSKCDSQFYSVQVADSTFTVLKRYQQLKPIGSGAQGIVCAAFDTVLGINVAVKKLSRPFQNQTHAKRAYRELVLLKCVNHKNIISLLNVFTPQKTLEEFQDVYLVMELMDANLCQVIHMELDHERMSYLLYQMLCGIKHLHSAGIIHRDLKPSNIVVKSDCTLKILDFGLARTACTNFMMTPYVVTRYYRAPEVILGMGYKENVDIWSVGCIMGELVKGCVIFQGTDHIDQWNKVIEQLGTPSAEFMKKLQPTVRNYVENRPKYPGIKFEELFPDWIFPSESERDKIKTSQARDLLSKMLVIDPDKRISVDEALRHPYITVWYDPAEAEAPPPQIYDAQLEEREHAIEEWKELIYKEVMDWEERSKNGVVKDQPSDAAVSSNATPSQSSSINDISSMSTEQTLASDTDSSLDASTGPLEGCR
# Tyrosine-protein kinase JAK2 (Homo sapiens), sequence (O60674 whole entry): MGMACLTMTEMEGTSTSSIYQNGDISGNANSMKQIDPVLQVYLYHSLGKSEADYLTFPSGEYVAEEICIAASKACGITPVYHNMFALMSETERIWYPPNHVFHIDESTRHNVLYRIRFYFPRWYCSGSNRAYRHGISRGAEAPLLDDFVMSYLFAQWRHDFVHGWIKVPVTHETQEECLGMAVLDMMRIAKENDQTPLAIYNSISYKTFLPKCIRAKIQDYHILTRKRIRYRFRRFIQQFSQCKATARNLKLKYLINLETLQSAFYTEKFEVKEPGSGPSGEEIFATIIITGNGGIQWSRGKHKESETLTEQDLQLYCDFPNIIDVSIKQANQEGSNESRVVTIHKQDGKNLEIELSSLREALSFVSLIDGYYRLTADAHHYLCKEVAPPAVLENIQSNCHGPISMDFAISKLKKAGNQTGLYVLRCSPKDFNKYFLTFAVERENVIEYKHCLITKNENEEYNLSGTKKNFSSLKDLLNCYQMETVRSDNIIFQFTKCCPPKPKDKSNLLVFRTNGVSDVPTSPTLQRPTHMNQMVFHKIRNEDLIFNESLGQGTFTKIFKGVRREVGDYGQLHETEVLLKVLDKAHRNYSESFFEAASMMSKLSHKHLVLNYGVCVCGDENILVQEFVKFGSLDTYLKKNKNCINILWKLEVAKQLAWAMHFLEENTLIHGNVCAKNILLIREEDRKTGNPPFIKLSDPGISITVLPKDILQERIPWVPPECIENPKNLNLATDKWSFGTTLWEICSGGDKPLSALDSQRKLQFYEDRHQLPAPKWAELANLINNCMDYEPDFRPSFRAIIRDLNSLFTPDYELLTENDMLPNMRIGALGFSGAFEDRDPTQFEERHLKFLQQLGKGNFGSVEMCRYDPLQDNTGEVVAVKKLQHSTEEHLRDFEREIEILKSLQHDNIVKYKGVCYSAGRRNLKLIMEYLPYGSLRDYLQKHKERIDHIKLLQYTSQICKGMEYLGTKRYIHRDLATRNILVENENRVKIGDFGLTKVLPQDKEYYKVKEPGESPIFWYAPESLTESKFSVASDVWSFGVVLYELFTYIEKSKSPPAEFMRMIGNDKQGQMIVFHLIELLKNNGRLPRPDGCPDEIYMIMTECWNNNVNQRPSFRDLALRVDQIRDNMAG
# Mitogen-activated protein kinase 8 (Homo sapiens), sequence (P45983 whole entry): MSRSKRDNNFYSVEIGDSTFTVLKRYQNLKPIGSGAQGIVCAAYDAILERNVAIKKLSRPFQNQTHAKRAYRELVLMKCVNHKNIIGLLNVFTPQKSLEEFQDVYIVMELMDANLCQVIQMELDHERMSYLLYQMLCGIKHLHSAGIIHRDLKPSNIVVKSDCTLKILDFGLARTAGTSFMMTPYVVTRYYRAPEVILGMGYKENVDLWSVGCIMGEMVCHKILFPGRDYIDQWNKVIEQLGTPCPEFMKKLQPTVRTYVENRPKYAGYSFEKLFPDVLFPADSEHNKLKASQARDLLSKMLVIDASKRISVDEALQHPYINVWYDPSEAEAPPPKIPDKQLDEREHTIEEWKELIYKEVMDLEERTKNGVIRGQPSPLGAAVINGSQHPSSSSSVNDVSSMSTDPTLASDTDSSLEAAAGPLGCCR
SMILES,residual activity [1] [%],residual activity [2] [%],residual activity [3] [%],residual activity [4] [%],residual activity [5] [%],residual activity [6] [%],residual activity [7] [%],residual activity [8] [%],residual activity [9] [%],residual activity [10] [%]
CC(=O)O/N=C1\C(=C2\C(=O)Nc3cc(Br)ccc32)Nc2ccccc21,39,103,71,75,26,98,94,91,94,77
CCC(=O)Nc1ccc2ncnc(Nc3cccc(Br)c3)c2c1,102,89,107,99,100,94,76,105,89,72
CC#CC(=O)Nc1cc2c(Nc3ccc(F)c(Cl)c3)ncnc2cn1,92,96,97,51,59,96,72,103,95,76
O=C(O)c1ccc2c3c1cccc3c(=O)n1c3ccccc3nc21,94,100,40,46,9,105,79,83,55,78
Nc1nc(Nc2ccc(S(N)(=O)=O)cc2)nn1C(=S)Nc1c(F)cccc1F,3,2,0,0,2,88,84,71,19,35
COc1ccc(OC)c2c(=S)c3ccccc3[nH]c12,97,88,102,97,97,99,95,88,106,80
O=C1c2ccccc2-[n+]2ccc3c([nH]c4ccccc43)c21,93,95,101,109,,97,87,92,106,71
O=C1Nc2ccc(Br)cc2/C1=C\c1cc2c([nH]1)CCCC2,,105,99,108,101,114,114,101,,
N#CCCc1ccc2c(c1)-c1[nH]c3ccc([N+](=O)[O-])cc3c1CC(=O)N2,52,,,,66,,,,,67
COc1cc2ncnc(Nc3ccc(NC(=O)c4ccccc4)cc3)c2cc1OC,99,,,102,,,,109,108,
c1ccc(-c2n[nH]c3c2oc2ccccc23)cc1,66,,,92,70,,,,,59
c1ccc(-c2n[nH]cc2-c2ccnc3ccccc23)nc1,104,94,109,,,,,109,99,79
COc1cc2ncnc(Nc3ccc(Oc4ccccc4)cc3)c2cc1OC,,118,148,93,113,106,110,121,98,83
COc1cc2ncc(-c3ccccc3)nc2cc1OC,,,,92,58,,,,,99
Cc1cc(Nc2nc(-c3ccccc3)nc3ccccc23)n[nH]1,0,14,1,41,5,94,71,,66,51
CC(=O)c1ccc(N2CCOCC2)cc1O,97,102,96,102,105,104,80,101,103,88
Cc1cncc2cccc(S(=O)(=O)N3CCCN(C(=O)CN)C[C@H]3C)c12,,,,92,,95,82,,79,72
Cn1cnc2cc3c(Nc4cccc(Br)c4)ncnc3cc21,87,111,99,102,108,98,77,112,94,54
CCN(CC)C(=O)c1ccc(Nc2nc(OCC3CCCCC3)c3nc[nH]c3n2)cc1,2,3,-1,7,1,44,-11,44,0,5

SMILES,residual activity [1] [%],residual activity [2] [%],residual activity [3] [%],residual activity [4] [%],residual activity [5] [%],residual activity [6] [%],residual activity [7] [%],residual activity [8] [%],residual activity [9] [%],residual activity [10] [%]
N#CC(C#N)=C(N)/C(C#N)=C/c1ccc(O)cc1,,,,,,,83,,,96
O=C(Nc1cccc(Nc2cc(Nc3cccc(C(F)(F)F)c3)ncn2)c1)C1CC1,95,116,138,106,115,107,83,104,103,82
Cn1cc(/C=C2\C(=O)Nc3ccc(S(N)(=O)=O)cc32)c2ccccc21,1,53,21,45,11,109,95,98,95,58
c1ccc2c(-c3ccncc3)c[nH]c2c1,95,97,101,103,,97,78,107,93,
CCOc1cc2ncnc(Nc3cccc(Br)c3)c2cc1OCC,85,118,88,105,87,99,77,105,96,43
Cc1ccc(S(=O)(=O)/C=C/C#N)cc1,102,99,103,109,105,115,96,107,112,74
N#Cc1cnc2cnc(NCc3cccnc3)cc2c1Nc1ccc(F)c(Cl)c1,48,96,94,82,81,,,95,97,
COc1ccc(S(=O)(=O)N(CCO)c2ccccc2CN(C)C/C=C/c2ccc(Cl)cc2)cc1,94,102,131,116,104,95,85,92,97,82
Ic1cccc(CSc2nnc(-c3ccncc3)o2)c1,95,86,104,102,89,93,84,90,96,73
O=[N+]([O-])c1ccc(-c2nc(-c3ccc(F)cc3)c(-c3ccncc3)[nH]2)cc1,98,99,101,118,108,102,98,68,59,8
COc1ccc(C(=O)Nc2sc3c(c2C(N)=O)CCCC3)cc1OC,96,80,101,99,100,106,68,99,94,66
CC(C)n1cnc2/c(=N/c3cccc(Cl)c3)nc(NCCO)[nH]c21,22,92,89,111,81,103,89,97,105,64
CN(C)CCCn1cc(C2=C(c3c[nH]c4ccccc34)C(=O)NC2=O)c2ccccc21,,121,90,,,111,,,,117
N#C/C(=C(\N)Sc1ccc(N)cc1)c1ccccc1C(F)(F)F,96,99,98,101,101,95,100,93,103,114
Cc1cc2ncc(-c3ccccc3)nc2cc1C,,101,,98,81,,99,108,97,108
CO[C@H]1C[C@@H]2CC[C@@H](C)[C@@](O)(O2)C(=O)C(=O)N2CCCC[C@H]2C(=O)O[C@H]([C@H](C)C[C@@H]2CC[C@@H](O)[C@H](OC)C2)CC(=O)[C@H](C)/C=C(\C)[C@@H](O)[C@@H](OC)C(=O)[C@H](C)C[C@H](C)/C=C/C=C/C=C/1C,113,101,160,103,124,107,90,111,96,108
Cc1cccc(-c2[nH]c(C(C)(C)C)nc2-c2ccc3c(c2)OCO3)n1,103,,,,,,97,,94,90
Cc1ccc(NC2=CC(=O)c3sc(C)nc3C2=O)cc1,101,97,104,113,107,112,92,100,106,83
Cc1nc(-c2ccccc2)c(-c2ccncc2)o1,101,113,115,97,114,107,94,88,57,63
